The target in this experiment is Solute carrier family 2, facilitated glucose transporter member 1 (Homo sapiens) (UniProt P11166). Description: ST_JUDE_LEISH: Cytotoxicity at 2uM final concentration against transgenic Leishmania Mexicana promastigotes LmGLUT1 that are glucose transport deficient and complemented with the human glucose transporter GLUT1. Activity is measured by DNA content using SYBR green in vitro. The class given is functional.
Chain of Solute carrier family 2, facilitated glucose transporter member 1 (Homo sapiens) (P11166 whole entry): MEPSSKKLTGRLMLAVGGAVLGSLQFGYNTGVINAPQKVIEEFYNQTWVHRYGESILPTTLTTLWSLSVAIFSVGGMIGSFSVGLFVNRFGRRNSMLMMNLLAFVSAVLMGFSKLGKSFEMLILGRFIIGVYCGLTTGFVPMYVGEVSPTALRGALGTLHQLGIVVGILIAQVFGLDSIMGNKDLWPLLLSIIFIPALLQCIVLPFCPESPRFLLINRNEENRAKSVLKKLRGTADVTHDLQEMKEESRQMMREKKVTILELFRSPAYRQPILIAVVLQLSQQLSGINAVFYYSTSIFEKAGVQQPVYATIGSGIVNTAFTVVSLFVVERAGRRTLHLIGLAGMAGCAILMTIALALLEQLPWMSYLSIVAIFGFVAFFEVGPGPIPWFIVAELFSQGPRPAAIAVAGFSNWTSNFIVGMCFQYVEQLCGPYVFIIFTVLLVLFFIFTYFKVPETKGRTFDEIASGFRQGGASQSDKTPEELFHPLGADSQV
As for `CO/C(=C\C=C\c1cc2cc(Cl)c(Cl)cc2[nH]1)C(=O)NCC(C)(C)CN(C)C`, the inhibition – broadly, the relative decrease from the control value, in per cent – was -1.89%.

Consider `CCNc1nc(OCC(F)(F)F)nc(N(c2ccccc2)c2ccccc2)n1`, for which the inhibition came to 0.4%. Consider `COc1ccccc1C1CCN(C2CCC(NC(=O)/C=C/c3cc(F)cc(F)c3)CC2)CC1` (stereo not given), for which the inhibition was -1.84%.

Take `Cc1cccc(-c2ccc(NC(=O)C3CCN(Cc4cccc(O)c4)CC3)cc2)c1`: the inhibition amounted to 0.07%.

As for `Cc1ccc(NC(=O)Nc2ccc(I)c(OCCN(C)C)c2)cc1Cl`, the inhibition was determined as 10.6%. `CCOC(=O)C(CO)NC(=O)c1ccc([N+](=O)[O-])o1` (stereo not given): the inhibition was 2.12%. Take `CCN(CCCN1CCCCC1)c1nccc(Nc2ccc(Cl)cc2)n1`: the inhibition was determined as 2.03%. Regarding `COc1ccccc1CCNc1ncc(F)c(N[C@@H](Cc2ccccc2)C(=O)NCCc2ccccc2)n1`, the inhibition turned out to be 0.53%. For `Cc1cccc2nc(-c3cccc(-c4cccc(NC(=O)c5ccncc5)c4)c3)[nH]c12` the value was 3.32%; for `COc1ccc2nccc(N3CCN(CCNCc4ccc5c(n4)NC(=O)CO5)CC3)c2n1`, 11.2%. Turning to `O=S(=O)(Nc1ccc(CCN2CCCCC2CCN2CCCC2)cc1)c1ccc(-c2ccccc2)cc1` (stereo not given), the inhibition came out at 9.09%.

For the compound `O=C(NC1CCC(N2CCCC(OCc3ccccc3)C2)CC1)c1cc2ccccc2[nH]1` (stereo not given), the inhibition stood at 0.93%. As for `OC(CNCc1ccccc1OCc1ccccc1)c1cc(Br)cs1` (stereo not given), the inhibition came to 3.96%. As for `Cc1nc(Nc2cc(Cl)ccc2O)nc(Nc2cc(Cl)ccc2O)c1[N+](=O)[O-]`, the inhibition turned out to be 4.36%. For `CCc1cc(NC(=O)Nc2ccnc3ccccc23)ccc1OC`, the inhibition was 19%. For `CC(c1cccc(Nc2nccc(-c3c(-c4cccc(NC(=O)c5c(F)cccc5F)c4)nn4ncccc34)n2)c1)S(C)(=O)=O` (stereo not given) the value was -2.21%; for `O=C(Nc1cccc(CN2CCCN(Cc3ncc[nH]3)CC2)c1)c1cc2ccccc2s1`, 3.43%.

With `COc1ccc(C(=O)C2CCN(CCCCNC(=O)c3ccc(NC(=O)c4cc(Cl)cc(Cl)c4)cc3)CC2)cc1`, the inhibition is 3.02%.

Take `CC(C)NCc1ccc(-c2ccc(CN3CCCC(c4ccccc4)C3)cc2)c(C(=O)NC2Cc3ccccc3C2)c1` (stereo not given): the inhibition stood at 16.8%. For `CCNC(=O)Nc1cccc(-c2cccc(-c3nc4cccc(C)c4[nH]3)c2)c1`, the inhibition was found to be 4.32%.

For the compound `COc1cc2nc(-c3ccc(Br)cc3)cc(N)c2cc1OC`, the inhibition was determined as 64.2%. As for `Cc1ccc(-c2nnc3c4ccccc4c(C)nn23)cc1S(=O)(=O)N1CCN(CCO)CC1`, the inhibition is 0.38%.

In the case of `CNCCNCc1ccc(-c2ccc(-c3nc4cccc(C)c4[nH]3)s2)cc1`, the inhibition turned out to be 2.93%. For `CCCCc1ccccc1NS(=O)(=O)c1ccc(OC)c(N2CCNCC2)c1` the value was -0.96%; for `O=C(/C=C/c1ccc(Cl)cc1)NCCCCCN1CCCC(C(=O)Nc2ccc(Cl)c(Cl)c2)C1` (stereo not given), 0.22%. In the case of `CCNc1cc(C(=O)N[C@@H](Cc2ccccc2)[C@H](O)CNC2(CCC(C)C)CC2)cc(N2CCCCS2(=O)=O)c1`, the inhibition was -1.85%.

With `Nc1cc(-c2cccc(Cl)c2)nn1-c1ccnc2cc(Cl)ccc12`, the inhibition was -0.77%. As to `Nc1cc(-c2ccc3c(N)nccc3c2)ccc1Cl`, the inhibition was determined as 4.64%. As to `O=C(Nc1ccc(N2CCN(c3ncccc3C(F)(F)F)CC2)nc1)c1cccs1`, the inhibition was determined as 2.6%. `CN(Cc1ccc(C#N)cc1)C1CCN(c2cc(NC(=O)c3ccc(F)cc3)ccn2)CC1`: the inhibition is 1.28%. As to `COc1ccc(NC(=O)NC2CCN(c3ccnc4cc(Cl)ccc34)C2)cc1` (stereo not given), the inhibition turned out to be 4.89%.

Consider `CCCC1(NC[C@@H](O)[C@H](Cc2ccccc2)NC(=O)c2cc(NCC)cc(N3CCCCS3(=O)=O)c2)CCCCC1`, for which the inhibition is -0.81%. For `Cc1cc(NCc2ccc(F)cc2)nc2cc(O)ccc12` the value was 2.81%; for `COc1cc(Cc2cnc(N)nc2N)cc(OC)c1OCCCCC(=O)O`, -0.54%. With `c1cc(CN2CCC(CCN3CCCCC3)CC2)cc(-c2csc(-c3nc4ccccc4[nH]3)c2)c1`, the inhibition came out at 7.93%. Consider `COc1cccc(C2CCCN(CCCCNC(=O)c3ccc(NC(=O)c4ccc(Cl)cc4)cc3)C2)c1` (stereo not given), for which the inhibition is 2.97%. Take `O=C(Cc1cccc(Cl)c1)Nc1cccc(-c2c[nH]c3nc(Nc4cccc(O)c4)ncc23)c1`: the inhibition is 0.33%. Take `N#CCc1ccc(Nc2nccc(Nc3ccc(Oc4ccccc4)cc3)n2)cc1`: the inhibition was determined as 13.8%. Turning to `COc1ccc(CNC2CCN(C)CC2)cc1-c1ccc(S(=O)(=O)NCCc2ccccn2)c(F)c1`, the inhibition came out at 3.16%. For the compound `O=C(NCc1cccc(C(F)(F)F)c1)[C@@H]1CCCN1C(=O)c1ccc(O)c(-c2ccc(Cl)c(Cl)c2)c1`, the inhibition was -0.44%.

The record behind these values is ChEMBL document CHEMBL3433997, “St. Jude Leishmania screening dataset” (2016).
